Assay results from the supplement of paper PMC3545927.
The list shows a part of the results. How many sequences the whole screen found active is unknown.

Target: furin, P09958
Assay: furin cleavage Z-score vs untreated control; higher = more cleavage, active = 3.5 or more, inactive = 1 or less, 8 variable residues between constant flanks
Summary of the method: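 The cleavage Z-score is the log read count relative to furin-free reactions, lowess-adjusted and scaled by median absolute deviation. Counts came from sequencing DNA released from bead-bound 8-mer peptide–cDNA fusions after digestion with purified furin for 7.5, 15 or 30 min.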
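Note: purified furin at 1:10 enzyme:substrate in 50 mM HEPES pH 7.5.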

Chain of furin, P09958 (P09958 whole entry): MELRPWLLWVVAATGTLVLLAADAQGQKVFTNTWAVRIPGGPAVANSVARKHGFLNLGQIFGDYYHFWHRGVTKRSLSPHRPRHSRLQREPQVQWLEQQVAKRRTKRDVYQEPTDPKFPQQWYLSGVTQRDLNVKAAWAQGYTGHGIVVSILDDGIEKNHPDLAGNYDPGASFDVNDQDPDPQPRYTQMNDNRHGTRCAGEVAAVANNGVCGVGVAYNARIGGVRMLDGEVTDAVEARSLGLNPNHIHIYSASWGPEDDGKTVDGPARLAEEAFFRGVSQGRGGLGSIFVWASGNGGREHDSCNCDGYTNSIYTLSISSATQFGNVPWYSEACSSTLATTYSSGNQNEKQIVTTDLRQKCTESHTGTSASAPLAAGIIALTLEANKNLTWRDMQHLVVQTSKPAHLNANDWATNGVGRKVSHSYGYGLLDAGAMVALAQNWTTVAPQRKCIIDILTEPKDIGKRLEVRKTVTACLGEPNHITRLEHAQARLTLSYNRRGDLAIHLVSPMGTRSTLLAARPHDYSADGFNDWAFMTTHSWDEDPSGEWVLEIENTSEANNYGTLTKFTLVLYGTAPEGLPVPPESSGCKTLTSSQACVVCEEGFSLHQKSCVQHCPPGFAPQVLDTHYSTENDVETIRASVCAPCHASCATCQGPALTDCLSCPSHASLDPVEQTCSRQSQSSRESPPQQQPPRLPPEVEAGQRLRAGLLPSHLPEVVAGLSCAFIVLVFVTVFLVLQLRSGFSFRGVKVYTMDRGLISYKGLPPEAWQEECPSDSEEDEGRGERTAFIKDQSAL

Sequence	furin cleavage Z-score (7.5 min)	furin cleavage Z-score (15 min)	furin cleavage Z-score (30 min)
CASYLKGSSGAGNASASA [HC740]	-0.0827 (inactive)	-0.32 (inactive)	-1.27 (inactive)
CAIQRLHGLSAGNASASA [HC1602]	-1.82 (inactive)	1.34	-0.804 (inactive)
CAWVVTSTWVAGNASASA [HC2148]	-0.151 (inactive)	0.93 (inactive)	-1.01 (inactive)
CARKRRSLGDAGNASASA [FS-2976]	11.1 (active)	13.3 (active)	9.59 (active)
CARTIRSFEGAGNASASA [FS-2240]	3.24	4.83 (active)	5.83 (active)
CASKGRRRKDAGNASASA [FS-1656]	5.25 (active)	6.69 (active)	5.72 (active)
CAFKIRMYVGAGNASASA [HC474]	-0.697 (inactive)	0.386 (inactive)	-0.234 (inactive)
CACTMLVCGDAGNASASA [HC1526]	-1.57 (inactive)	-1.58 (inactive)	0.193 (inactive)
CARTNRDMHGAGNASASA [FS-3109]	-0.446 (inactive)	1.17	-0.99 (inactive)
CARKRRVLTPAGNASASA [FS-2979]	-0.402 (inactive)	-0.0349 (inactive)	-1.55 (inactive)
CARFGRQDEGAGNASASA [FS-1947]	-2.89 (inactive)	-0.0904 (inactive)	-0.336 (inactive)
CARKRRVRKDAGNASASA [FS-1560]	8.86 (active)	7.9 (active)	6.61 (active)
CALYFQSGTVAGNASASA [TV3]	-1.09 (inactive)	-1.65 (inactive)	-0.81 (inactive)
CAVFSQMETKAGNASASA [HC648]	-1.33 (inactive)	-0.992 (inactive)	-0.89 (inactive)
CAGYTGDFDSAGNASASA [HC882]	0.222 (inactive)	-2.26 (inactive)	-1.5 (inactive)
CAICESAGVQAGNASASA [HC1532]	0.831 (inactive)	-0.227 (inactive)	-1.02 (inactive)
CARKRRSTNEAGNASASA [FS-2039]	13.4 (active)	14 (active)	10.3 (active)
CARKRKGSDDAGNASASA [FS-2696]	1.74	0.267 (inactive)	-0.22 (inactive)
CARTGRPVEPAGNASASA [FS-2822]	-0.133 (inactive)	-0.269 (inactive)	-0.327 (inactive)
CARKRRSTDFAGNASASA [FS-2217]	9.58 (active)	11.2 (active)	9.06 (active)
CARRNRLRKDAGNASASA [FS-87]	7.91 (active)	8.84 (active)	6.68 (active)
CARKGRCVEPAGNASASA [FS-2686]	3.13	3.86 (active)	4.66 (active)
CARKGRNKEIAGNASASA [FS-2687]	0.916 (inactive)	0.216 (inactive)	0.59 (inactive)

Sequence	furin cleavage Z-score (7.5 min)	furin cleavage Z-score (15 min)	furin cleavage Z-score (30 min)
CARRKRLRQDAGNASASA [FS-2780]	0.471 (inactive)	0.0552 (inactive)	1.44
CARRKRKNKDAGNASASA [FS-1967]	-0.815 (inactive)	0.207 (inactive)	1.06
CAQVPSPEFFAGNASASA [HC1218]	-1.13 (inactive)	-0.661 (inactive)	0.459 (inactive)
CAVTVPHPNIAGNASASA [HC838]	0.905 (inactive)	1.12	1.65
CASLLAPGAKAGNASASA [HC361]	-0.751 (inactive)	-1.11 (inactive)	-0.788 (inactive)
CARAERKTEIAGNASASA [FS-2881]	-0.287 (inactive)	1.15	-0.302 (inactive)
CANKRRSVRFAGNASASA [FS-833]	5.74 (active)	7.19 (active)	8.22 (active)
CARKRRSVNPAGNASASA [FS-2702]	11.8 (active)	12.1 (active)	9.6 (active)
CAVERRSVNKAGNASASA [FS-1814]	-1.15 (inactive)	-0.638 (inactive)	-0.108 (inactive)
CADKRRSVRIAGNASASA [FS-1669]	0.236 (inactive)	-0.291 (inactive)	0.74 (inactive)
CARKPRCGNPAGNASASA [FU7]	0.143 (inactive)	2	0.939 (inactive)
CAMKRRSVTMAGNASASA [FS-2126]	1.48	0.933 (inactive)	2.48
CARTQRSTEIAGNASASA [FS-2614]	1.54	2.65	3.99 (active)
CAEVPCHIPSAGNASASA [HC2364]	0.695 (inactive)	0.0124 (inactive)	0.569 (inactive)
CAAKQRPPRSAGNASASA [FS-1301]	8.85 (active)	8.91 (active)	7.56 (active)
CAAKQRERRYAGNASASA [FS-1300]	9.27 (active)	10.1 (active)	7.92 (active)
CAQGGRPPRPAGNASASA [FS-1055]	-0.328 (inactive)	-0.378 (inactive)	0.24 (inactive)
CADGGRPPRSAGNASASA [FS-1114]	2.6	2.51	3.55 (active)
CAAKQNVQLIAGNASASA [HC364]	1.11	2.16	-0.868 (inactive)
CAVFERVSRSAGNASASA [FS-733]	5.52 (active)	7.31 (active)	6.35 (active)
CAADHRFYRYAGNASASA [FS-1507]	-0.685 (inactive)	-0.762 (inactive)	0.166 (inactive)
CAATATPPGSAGNASASA [HC834]	-1.04 (inactive)	-0.000581 (inactive)	-0.987 (inactive)
